# Assay results as given in PubChem BioAssay (NCATS).
# Inconclusive results are not listed. Unmarked numbers belong to inactive results. Calls of active or inactive are those of the source. Calls follow the shape of the dose curve; as a rule, active = well fitted inhibition curve with a large enough effect; inconclusive = small, poorly fitted or top-dose-only effect; inactive = no such curve, though single readings can be large or run the other way.
# Legend:
# [1] = target: Cytochrome P450 2D6 (Homo sapiens) (UniProt P10635); experiment: qHTS Assay for Inhibitors and Substrates of Cytochrome P450 2D6 (AID 891); conditions: recombinant CYP2D6, luciferin-ME EGE luminescence; series mostly up to 57.1 µM;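 as to activity change, negative = inhibition: luciferin methyl ether substrate demethylated by CYP2D6 with NADPH regeneration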
# How it was run: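 Human CYP2D6 (5 nM) with 30 uM Luciferin-ME EGE (at Km) in 100 mM KPO4, compound preincubated 10 min, then NADPH regeneration system for 60 min at room temperature. Luciferin read by luminescence; normalized to 1.43 uM quinidine.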
# [2] = target: Cytochrome P450 2C9 (Homo sapiens) (UniProt P11712); experiment: qHTS Assay for Inhibitors and Substrates of Cytochrome P450 2C9 (AID 883); conditions: recombinant CYP2C9, luciferin-H luminescence, 60 min; series mostly up to 57.1 µM
# How it was run: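 10nM CYP2C9 + 100uM Luciferin-H (=KM), 25mM KPO4; cpd 10 min 37C; NADPH regen, 60 min 37C; stop/detect with P450 Glo-Buffer 20 min; luminescence. Norm. to 57uM sulphaphenazole as full inhibition.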
# % is scaled to controls: 0 for no effect and ±100 for the full control effect; potency is read from the fitted curve at half-maximal effect.
# Also: nearly all actives have a fitted effect of over 60% in size.
# Chain of Cytochrome P450 2C9 (Homo sapiens) (P11712 whole entry, looked up): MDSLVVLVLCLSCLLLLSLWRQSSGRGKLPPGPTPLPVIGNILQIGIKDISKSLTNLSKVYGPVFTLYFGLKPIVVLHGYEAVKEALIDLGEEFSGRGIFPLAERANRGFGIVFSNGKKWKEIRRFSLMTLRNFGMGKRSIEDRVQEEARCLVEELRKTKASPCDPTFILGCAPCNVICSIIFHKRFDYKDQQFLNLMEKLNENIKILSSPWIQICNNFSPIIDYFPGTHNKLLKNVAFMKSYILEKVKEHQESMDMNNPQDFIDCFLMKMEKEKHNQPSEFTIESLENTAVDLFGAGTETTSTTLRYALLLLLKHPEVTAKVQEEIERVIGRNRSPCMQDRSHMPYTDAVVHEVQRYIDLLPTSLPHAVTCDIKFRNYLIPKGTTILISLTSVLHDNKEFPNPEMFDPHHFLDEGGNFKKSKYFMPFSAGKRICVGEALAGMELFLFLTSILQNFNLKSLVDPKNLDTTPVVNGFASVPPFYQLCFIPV
# Chain of Cytochrome P450 2D6 (Homo sapiens) (P10635 whole entry, looked up): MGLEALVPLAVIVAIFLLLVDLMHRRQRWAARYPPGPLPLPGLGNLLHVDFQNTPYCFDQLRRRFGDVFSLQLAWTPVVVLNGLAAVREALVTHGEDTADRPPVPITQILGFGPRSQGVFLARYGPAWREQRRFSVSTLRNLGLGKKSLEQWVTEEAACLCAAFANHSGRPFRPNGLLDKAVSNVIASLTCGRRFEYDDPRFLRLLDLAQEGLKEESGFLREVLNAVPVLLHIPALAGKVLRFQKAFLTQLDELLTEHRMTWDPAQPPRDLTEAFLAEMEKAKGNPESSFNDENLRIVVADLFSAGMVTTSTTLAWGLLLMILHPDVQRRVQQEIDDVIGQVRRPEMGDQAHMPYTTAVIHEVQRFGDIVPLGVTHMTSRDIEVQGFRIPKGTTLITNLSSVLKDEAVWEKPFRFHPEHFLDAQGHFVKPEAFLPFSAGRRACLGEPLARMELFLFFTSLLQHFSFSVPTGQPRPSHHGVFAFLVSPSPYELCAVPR
structure (smiles),measurement,setting,value
CCNc1ncc2nc(-c3cc(F)cc(F)c3)c(=O)n(C[C@H]3CCCO3)c2n1,Potency,[1],158 nM (active)
Cc1ccccc1-c1nccc(NCc2cccs2)n1,Potency,[1],2510 nM (active)
CN(C)C(=O)c1ccc(-c2ccc3ncnc(N4CCC(C(=O)O)CC4)c3c2)cc1,"activity change, negative = inhibition",[2],37.2% [at 2.29 µM]
CN(C)Cc1ccccc1-c1cc(NC2CC2)ncn1,"activity change, negative = inhibition",[2],5.15% [at 2.29 µM]
same,Potency,[1],39.8 nM (active)
COCCNc1ccnc(-c2ccccc2C(F)(F)F)n1,"activity change, negative = inhibition",[2],34.3% [at 2.29 µM]
COc1ccc(CNc2ncncc2-c2cccnc2)c(OC)c1,"activity change, negative = inhibition",[2],26.1% [at 2.29 µM]
O=c1c(-c2cc(F)cc(F)c2)nc2cnc(N3CCNCC3)nc2n1C1CC1,Potency,[2],158 nM (active)
CCNc1ncc2nc(C)c(=O)n(-c3ccc(OC)cc3)c2n1,Potency,[2],inactive
same,Potency,[1],inactive
CNc1ccnc(-c2ccccc2CN(C)C)n1,Potency,[1],39.8 nM (active)
CC(=O)NCCNc1nc(-c2ccccc2C(F)(F)F)nc2ccccc12,Potency,[1],3980 nM (active)
Clc1ccccc1-c1nccc(-n2ccnc2)n1,Potency,[1],7940 nM (active)
O=c1c(-c2ccc(F)cc2)nc2cnc(N3CCOCC3)nc2n1C[C@H]1CCCO1,Potency,[2],inactive
